Measurements from PubChem BioAssay (EPA / NIEHS).
Activity calls are given as the source filed them. How the source made its calls: active means hit-call score of the fitted dose curve at least 0.9, where 1 is the maximum; inactive means score below 0.9.

Assay: ATG_MRE_CIS: Attagene CIS-FACTORIAL HepG2 Assay for human Metal Responsive Element (MRE) (AID 2282954)
Settings: HepG2 MRE cis-reporter transcription, Attagene multiplex; actives raise or lower the signal
Method: ATG_CIS is a cell-based, multiplexed-readout assay that uses HepG2, a human liver cell line, with measurements taken at 24 hours after chemical dosing in a 24-well plate.ATG_MRE_CIS is one of 52 assay component(s) measured or calculated from the ATG_CIS assay. It is designed to make measurements of mRNA induction, a form of inducible reporter, as detected with fluorescence intensity signals by Reverse transcription polymerase chain reaction (RT-PCR) and Capillary electrophoresis technology.Data from the assay component ATG_MRE_CIS was analyzed into 1 assay endpoint. This assay endpoint, ATG_MRE_CIS, was analyzed with bidirectional fitting relative to DMSO as the negative control and baseline of activity. Using a type of inducible reporter, measures of mRNA for gain or loss-of-signal activity can be used to understand the reporter gene at the transcription factor-level as they relate to the gene MTF1. Furthermore, this assay endpoint can be referred to as a primary readout, because this assay has produced multiple assay endpoints where this one serves a reporter gene function. To generalize the intended target to other relatable targets, this assay endpoint is annotated to the dna binding intended target family, where the subfamily is zinc finger.
Human liver HepG2 cells are transiently transfected with multiple reporter transcription units (MRTUs) in 6-well plates using FuGene 6 reagent (Roche; 3 ml FuGene/1 mg DNA). The MRTU constructs are regulated by a cis-regulating element (promoter). […] A major difference between the CIS and TRANS system is that in CIS activities of endogenous TFs are measured, whereas the TRANS assay evaluates changes in activities of exogenous, chimeric NR-Gal4 proteins. […] At the end of 24 hour incubation, total RNA was isolated using TriZol reagent (Invitrogen). The isolated RNA is then reverse-transcribed using oligo(dT) primer and Mo-MLV reverse transcriptase (Invitrogen) with DNAse I (Ambion) treatment for 30 min. The one-tenth of the produced cDNA was amplified by PCR using Taq DNA polymerase (Invitrogen) and two reporter sequence-specific primers. The PCR products were fluorescently labeled by primer extension with 6-arboxyfluorescein (6-FAM) 5'-labeled reporter sequence-specific primer (2 min at 95 C, 20 s at 68 C and 10 min at 72 C) and these products were digested with 5U of HpaI (New England Biolabs) for 2h at 37 C. The fragments were purified using Qiaquick PCR columns (Qiagen), analyzed on an ABI 3130xL genetic analyzer (Applied Biosystems) with peak positions identified by using a set of X-rhodamine (ROX)-labeled MapMarker1000 molecular weight standards (BioVentures). The raw capillary electrophoresis data was processed using Attagraph software (Attagene).

| SMILES | outcome | AC50 |
| --- | --- | --- |
| CCCCCCCCCCOC(C)=O | inactive | – |
| CCCCCCCCc1ccc(Nc2ccc(CCCCCCCC)cc2)cc1 | inactive | – |
| CCCCC(CC)CCC(CC(C)C)OS(=O)(=O)O (stereo not given) | inactive | – |
| CC1=CC[C@H](C(C)C)C=C1 | – | 66.3 µM (active) |
| CCOC(=O)NNc1nncc2ccccc12 | inactive | – |
| Nc1cccc(C(F)(F)F)c1 | inactive | – |
| C=CC=CC=CCCCCC | inactive | – |
| FC(F)(F)C(=NOCC1OCCO1)c1ccc(Cl)cc1 | – | 100 µM (active) |
| O=[N+]([O-])c1ccc(CO)cc1 | inactive | – |
| O=S(=O)(O)c1cc(S(=O)(=O)O)c2ccc3c(S(=O)(=O)O)cc(S(=O)(=O)O)c4ccc1c2c43 | inactive | – |
| Cn1c([N+](=O)[O-])cnc1COC(N)=O | inactive | – |
| CN(C)c1ccc(C(=N)c2ccc(N(C)C)cc2)cc1 | – | 6.69 µM (active) |
| CC(C)=CC1CC(C)CCO1 (stereo not given) | inactive | – |
| CN(C)CCCN(C)C | inactive | – |
| C1=CCCC1 | inactive | – |
| Nc1ccc(Cl)cc1Cl | inactive | – |
| CCCc1ccc(OC)cc1 | inactive | – |
| Cc1ccc(C(C)(C)C)cc1 | inactive | – |
| O=Nc1ccc(O)cc1 | inactive | – |
| O=C1CCCC1 | inactive | – |

| SMILES | outcome | AC50 |
| --- | --- | --- |
| CCCCCCOc1cc(C)c(O)c(C)c1C | – | 18.2 µM (active) |
| CNC(=S)N(C)C | inactive | – |
| OC1OCCOC1O (stereo not given) | inactive | – |
| Nc1ccc(N)c(Cl)c1 | inactive | – |
| CCCOCCOCCOCCO | inactive | – |
| C[C@]12C=CC(=O)C=C1CC[C@@H]1[C@@H]2[C@@H](O)C[C@@]2(C)[C@H]1CC[C@]2(O)C(=O)CO | inactive | – |
| OCCc1ccncc1 | inactive | – |
| CC=CC(=O)N(CC)c1ccccc1C | inactive | – |
| CN(C)c1ccc(N=Nc2ccccc2C(=O)O)cc1 | – | 43.9 µM (active) |
| COc1cc(C)ccc1C(C)C | inactive | – |
| CCOC(=O)c1ccc(N(C)C)cc1 | inactive | – |
| CCOCC(=O)O | inactive | – |
| O=Cc1ccc(CO)o1 | inactive | – |
| CC/C=C\CCOC(=O)CCCCC | inactive | – |
| Cc1cc(C)c(C)c(O)c1 | inactive | – |
| CC(C)CC(O)Cc1ccccc1 (stereo not given) | inactive | – |
| COCC(C)N (stereo not given) | inactive | – |
| O=c1cc[nH]c(=S)[nH]1 | inactive | – |
| CC(C)(C)c1ccc(-c2ccc(C(C)(C)C)cc2)cc1 | inactive | – |
| ON(Cc1ccccc1)Cc1ccccc1 | inactive | – |
